Assay results taken from PubChem BioAssay AID686996 (Broad Institute, 2013).
In all, about 350,000 compounds went through this assay and about 1,900 (0.54%) were called active. This is one part of a sample in which actives are shown more often than they occur. Values without a mark were called inactive.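 Rule for the calls: active = mean inhibition across replicates at least about 35%, with every replicate also reaching that limit (limit read from the data); inconclusive = only one of the two criteria met; inactive = neither criterion met.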

Target: Caspase-6 (Homo sapiens) (UniProt P55212)
Sequence (P55212 24-179 limits assumed): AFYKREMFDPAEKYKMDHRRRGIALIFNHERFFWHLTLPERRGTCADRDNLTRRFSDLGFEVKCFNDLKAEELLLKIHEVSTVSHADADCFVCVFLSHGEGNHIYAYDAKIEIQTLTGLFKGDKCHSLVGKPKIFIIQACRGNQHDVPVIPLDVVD
Sequence (P55212 194-293 limits assumed): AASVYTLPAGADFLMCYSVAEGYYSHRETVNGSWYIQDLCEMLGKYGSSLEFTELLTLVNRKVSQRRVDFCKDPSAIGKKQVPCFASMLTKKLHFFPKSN
Experiment: human caspase-6 inhibitors, primary screen, biochemical, VEID-R110 fluorescence, single point, set 2 (AID 686996);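 note: 0% = median of neutral control wells and 100% = no fluorescence left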
Conditions: purified caspase-6, Z-VEID-R110 cleavage fluorescence; at 12.5 µM; stronger effect = higher value

Structure (SMILES) | inhibition
C[C@@H]1CN([C@@H](C)CO)C(=O)c2cc(NC(=O)Nc3cccc4ccccc34)ccc2O[C@@H]1CN(C)C(=O)NC1CCCCC1 | 0.662%
O=S(=O)(c1ccccc1)N1CC[C@@H]2[C@@H](CO)Nc3ccc(-c4ccccc4F)cc3[C@@H]21 | -0.847%
Cc1cc(/C=C2\SC(=O)N(C)C2=O)c(C)n1-c1cccc(C(=O)O)c1 | 39.2% (active)
COc1ccc(S(=O)(=O)/N=C2\C=C(NS(=O)(=O)c3ccccc3)C(=O)c3ccccc32)cc1 | 55.8% (active)
C[C@@H]1CCCCO[C@H](CN(C)S(=O)(=O)c2cccs2)[C@H](C)CN([C@@H](C)CO)C(=O)c2cc(NC(=O)Nc3ccc4c(c3)OCO4)ccc2O1 | -0.622%
O=S(=O)(c1cc(Cl)ccc1Cl)N1CCN(Cc2ccco2)CC1 | 4.43%
O=C(C[C@H]1CC[C@@H](NC(=O)c2ccncc2)[C@@H](CO)O1)Nc1ccccc1 | 1.11%
CC(C)c1ccc(C=NNc2ccc([N+](=O)[O-])cn2)cc1 | -4.08%
C[C@@H]1CN([C@@H](C)CO)C(=O)c2cc(NC(=O)Nc3ccc4c(c3)OCO4)ccc2O[C@@H](C)CCCCO[C@@H]1CN(C)S(=O)(=O)c1cccs1 | -0.287%
COc1ccc2c3c([nH]c2c1)[C@@H](CO)N(S(C)(=O)=O)CC31CN(CC2CC2)C1 | 0.799%
O=C(OCC(=O)N1CCN(c2ccccc2)CC1)c1ccc([N+](=O)[O-])s1 | 22%
COC(=O)c1cccc(NC(=O)c2cccc(N3C(=O)CCC3=O)c2)c1 | 45% (active)
CC1CCCN(C(=O)c2cc(-c3ccco3)nc3ccccc23)C1 (stereo not given) | 2.88%
O=C(CCc1nc2sc3c(c2c(=O)[nH]1)CCCC3)NCC(=O)Nc1ccccc1Br | 36.7% (active)
Cc1ccc(S(=O)(=O)/N=C2\C=C(NS(=O)(=O)c3ccc(C)cc3)C(=O)c3ccccc32)cc1 | 62.8% (active)
CC=Cc1ccc2n(c1=O)C[C@@H]1[C@@H](CO)[C@H](C(=O)N(C)C)[C@H]2N1CCc1ccccc1 (mixture of isomers) | -1.44%
C[C@H](O)C#Cc1ccc([C@@H]2[C@H](CO)N3CCCCN(CC4CC4)C[C@@H]23)cc1 | 4.05%
COC(=O)c1ccc(COc2ccc(/C=C/C(=O)c3ccc(OC)c(CSCC(=O)O)c3)cc2OC)cc1 | 41% (active)
C[C@@H]1CN([C@H](C)CO)C(=O)c2cc(NC(=O)Cc3ccccc3)ccc2O[C@@H](C)CCCCO[C@H]1CN(C)C(=O)Cc1ccccc1 | 1%
Cc1cccc(S(=O)(=O)N2CC[C@@H]3[C@H]2c2cc(C#Cc4ccccc4F)ccc2N[C@@H]3CO)c1 | 4.39%
N#C[C@H]1[C@@H](c2ccc(C3=CCCCC3)cc2)[C@@H](CO)N1C(=O)Cc1ccncc1 | 0.643%
C[C@H]1CN([C@@H](C)CO)C(=O)Cc2cc(NS(=O)(=O)c3ccccc3)ccc2O[C@@H]1CN(C)Cc1ccc(C(=O)Nc2ccccc2N)cc1 | 39.7% (active)
O=C1C[C@@](C(=O)NCC(F)(F)F)(c2ccc([N+](=O)[O-])cc2)[C@@H](c2ccc(CO)cc2I)N1C1CCCCC1 | 2.45%

Structure (SMILES) | inhibition
COCC(=O)N1[C@@H](CO)[C@H](c2ccccc2)C12CN(C(=O)NC1CCCCC1)C2 | -0.716%
C[C@H]1CN([C@@H](C)CO)S(=O)(=O)c2ccc(-c3cccc(C#N)c3)cc2O[C@H]1CN(C)C(=O)c1ccccc1 | 5.87%
Cc1ccccc1-c1ccc2c(c1)O[C@H](CN(C)Cc1ccc(C(=O)O)cc1)[C@@H](C)CN([C@H](C)CO)S2(=O)=O | -3.25%
COc1ccc(NC(=O)c2sc(=O)n(Cc3ccc(S(=O)(=O)N(C)C)cc3)c2C)cc1 | -0.522%
O=C(Nc1ccc(-c2ccccc2)cc1)[C@@H]1[C@@H](CO)[C@@H]2Cn3c(cccc3=O)[C@H]1N2Cc1ccncc1 | 0.424%
Oc1ccc(N=Cc2c(O)ccc3ccccc23)cc1 | 36.4% (active)
C[C@@H]1CCCCO[C@H](CN(C)C)[C@H](C)CN([C@@H](C)CO)C(=O)c2cc(NC(=O)Cc3ccccc3)ccc2O1 | -0.443%
O=S(=O)(c1ccccc1)N1[C@H](CO)[C@@H]2c3ccccc3NC[C@@H]21 | -2.35%
Cc1ccccc1-c1ccc2c(c1)O[C@@H](CN(C)Cc1ccncc1)[C@@H](C)CN([C@H](C)CO)S2(=O)=O | 2.69%
C[C@@H]1CN([C@H](C)CO)C(=O)c2cc(-c3cccc(C#N)c3)cnc2O[C@H]1CN(C)C(=O)C1CCC1 | -1.37%
C[C@H]1CN([C@@H](C)CO)C(=O)Cc2cc(NC(=O)CCCCCC(=O)Nc3ccccc3N)ccc2O[C@H]1CN(C)C(=O)Nc1ccc(F)cc1 | 0.452%
O=C(C[C@@H]1C=C[C@H](NC(=O)C2CCOCC2)[C@H](CO)O1)NCc1ccncc1 | -0.812%
O=C(Nc1ccc2c(c1)OCCO2)c1ccoc1 | 0.545%
C=CCn1c(=S)[nH]c2scc(-c3ccco3)c2c1=O | 80.7% (active)
O=C(C[C@H]1CC[C@@H]2[C@H](COC[C@@H](O)CN2C(=O)Nc2cccc(F)c2)O1)NCc1ccccc1F | 0.624%
CCN1CCN(C(=O)N[C@@H](C(=O)N[C@@H]2C(=O)N3C(C(=O)O)=C(CSc4nnnn4C)CS[C@H]23)c2ccc(O)cc2)C(=O)C1=O | 0.383%
Cc1noc(C)c1S(=O)(=O)N(C)C[C@@H]1Oc2ccc(NC(=O)Cn3cnnn3)cc2CC(=O)N([C@@H](C)CO)C[C@@H]1C | 2.4%
CC(C(=O)Nc1ccc(O)c(C(=O)O)c1)N1C(=O)/C(=C/c2cccs2)SC1=S (stereo not given) | 27.5%
C[C@H](NC(=O)C[C@@H]1C[C@@H]2c3cc(NC(=O)Nc4ccc(C(F)(F)F)cc4)ccc3O[C@@H]2[C@H](CO)O1)c1ccccc1 | -2.54%
CCN1CCN(C(=O)C2CCN(S(=O)(=O)c3cc(Cl)ccc3Cl)CC2)CC1 | -3.59%
Cc1cc2nc3c(=O)[nH]c(=O)nc-3n(C[C@H](O)[C@H](O)[C@H](O)CO)c2cc1C | -54.4%
O=C(c1ccc2c(c1)OCO2)N1CC(=O)N2[C@H](C1)[C@@H](c1ccc(C#Cc3ccccc3)cc1)[C@@H]2CO | -1.08%
